Among all 330,000 compounds or so, about 1,700 (0.52%) were called active. The list comes from a sample in which actives are over-represented; it also holds similar structures and randomly drawn compounds. Unmarked numbers belong to inactive results.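 Rule for the calls: active = GFP response versus DMSO above a set limit, roughly screen mean plus 3 SD (cut at about 180% in these data); inconclusive = fewer than 70 cells counted for a yeast strain; inactive = the rest.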
assay: modulators of MEP2-GFP levels in yeast, primary screen, S. cerevisiae, multiplex flow cytometry, MLPCN library (AID 2016);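 note: median GFP fluorescence of the barcode-gated MEP2-GFP cells per well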; conditions: S. cerevisiae MEP2-GFP strain, 3 h, at 10 µM, active compounds read high, 100% = DMSO control level

| Structure (SMILES) | GFP response vs DMSO |
| --- | --- |
| CC(=O)C12CC(C)=C(C)CC1CC1C3CCC4=CC(=O)CCC4(C)C3CCC12C (stereo not given) | 101% |
| COC(=O)CCSc1cc([N+](=O)[O-])cc2c1c(C1OCCS1)nn2-c1ccccc1 (stereo not given) | 107% |
| O=C(CNC(=O)c1ccccc1)Oc1ccc([N+](=O)[O-])cc1 | 109% |
| Cc1ccc(N2C(=O)C3N=NN(CC(=O)N4N=C(c5cccc6ccccc56)CC4c4ccccc4)C3C2=O)cc1 (stereo not given) | 102% |
| CC1CC(NC(=O)/C(C#N)=C/c2ccc[nH]2)CC(C)(C)C1 (stereo not given) | 90.7% |
| COc1c(O)ccc2c1CN1CCc3cc4c(cc3C1C2)OCO4 (stereo not given) | 205% (active) |
| NC1=NC(c2ccc([N+](=O)[O-])cc2)N(c2ccc(F)cc2)C(N)=N1 (stereo not given) | 107% |
| O=C(C(Cc1ccccc1)n1cccc1)N1CCN(C2CCCCC2)CC1 (stereo not given) | 96.8% |
| CCn1c(C)nc2c1C(=O)c1ccccc1C2=O | 93.7% |
| COc1ccccc1CNC(=O)COn1nnc2ccc(S(=O)(=O)N3CCOCC3)cc21 | 123% |
| O=C(Cc1cccs1)N(CC1CCCO1)C1(C(=O)NC2CCCCC2)CCCCC1 (stereo not given) | 88.4% |
| CCCCc1c(O)nc2n(c1=O)CCS2 | 92.6% |
| Cc1cccn2c(=O)c3cc(C(=O)NCC4CCCO4)c(=N)n(Cc4ccc(F)cc4)c3nc12 (stereo not given) | 92.2% |
| Cc1ccc(SCCSc2ncccn2)cc1 | 106% |
| CC(C)(C)c1ccccc1NC(=O)CN1C(=O)NC2(CCCC2)C1=O | 105% |
| CCC(=O)c1cc(F)ccc1OCC(=O)Nc1ccc2c(c1)OCCO2 | 104% |
| Cc1cc(=O)oc2cc(OCC3CC(c4ccccc4Cl)=NO3)ccc12 (stereo not given) | 100% |
| OCc1nc(CO)n(Cc2ccccc2)n1 | 276% [may fluoresce violet] (active) |
| CC(=O)Nc1ccc(NC(=O)CS(=O)(=O)c2cn(CC(=O)N3CCCCC3)c3ccccc23)cc1 | 95.1% |
| COc1cc(C)c(Cl)cc1S(=O)(=O)n1ccnc1 | 92% |
| O=C(CN1CCCCCC1)Nc1c(Cl)cc(Cl)cc1Cl | 98.7% |
| Cc1cccc(NC(=O)c2cccc(C(=O)Nc3cccc(C)c3C)n2)c1C | 181% [may fluoresce violet] (active) |
| COC(=O)C[n+]1cccc2ccccc21 | 221% (active) |

| Structure (SMILES) | GFP response vs DMSO |
| --- | --- |
| Cc1ccc(OCC(=O)Nc2ccc(N3CCN(C(=O)c4ccco4)CC3)cc2)c(C)c1 | 229% [may fluoresce violet] (active) |
| O=C(Nc1ccc(Br)c2cccnc12)c1ccc(Cn2cc([N+](=O)[O-])cn2)o1 | 97.1% |
| Cc1cccc[n+]1CC(=O)c1ccccc1 | 113% |
| O=C(CC1SC(=Nc2ccccc2F)N(CCN2CCOCC2)C1=O)Nc1ccc(F)cc1F (stereo not given) | 177% (active) |
| O=C(NCc1ccco1)C1CCCN(S(=O)(=O)c2cccc3nonc23)C1 (stereo not given) | 97.8% |
| CCS(=O)(=O)Nc1ccc(C2=NN(C(C)=O)C(c3cccs3)C2)cc1 (stereo not given) | 107% |
| O=C(NCCCn1ccnc1)C1CCCN(S(=O)(=O)c2cc(Cl)ccc2Cl)C1 (stereo not given) | 106% |
| Nc1nc(SCC(=O)Nc2ccc(Cl)c([N+](=O)[O-])c2)n[nH]1 | 106% |
| COc1ccccc1P(=O)(c1ccccc1)c1ccccc1NC(C)=O (stereo not given) | 83.1% |
| CC(C)(C)NC(=O)C(c1ccncc1)N(C(=O)CNC(=O)c1ccco1)c1ccc2c(c1)OCO2 (stereo not given) | 111% |
| CCc1ccc(S(=O)(=O)N/N=C\c2ccc([N+](=O)[O-])o2)cc1 | 105% |
| CC(CN1CCOCC1)OC(=O)c1ccc(C(C)(C)C)cc1 (stereo not given) | 110% |
| O=c1c2ccccc2nc(N/N=C/c2ccccc2)n1O | 95.1% |
| C#CCOCCOCCOCCNc1nc(N2CCN(C(=O)C(Cc3ccc(O)cc3)n3cc(C(N)CC(C)C)nn3)CC2)nc(N2CCN(C(=O)C(Cc3ccc(O)cc3)n3cc(C(N)C(C)CC)nn3)CC2)n1 (stereo not given) | 93.7% |
| Cc1ccc(C2(c3ccc(C)cc3)NC(=O)N(Cc3c(C)noc3C)C2=O)cc1 | 91.9% |
| CC[n+]1cc(C)ccc1/C=C/c1ccc(N(C)C)cc1 | 180% (active) |
| COc1ccc(C(=O)NC(=S)NNC(=O)c2c(-c3ccccc3)noc2C)cc1 | 113% |
| Cc1cccc(C)c1NC(=O)c1ccc(CN2CCc3ccccc3C2)cc1 | 101% |
| C/C(=N\NC(=O)c1cccnc1)c1ccc(-c2ccccc2)cc1 | 189% [may fluoresce violet] (active) |
| COc1ccc(-c2c(C(C)=O)c(C)nc3sc4c(=O)n(-c5ccc(C)cc5)nnc4c23)cc1 | 105% |
| COc1ccc(S(=O)(=O)NC(C)C(=O)NCc2ccncc2)cc1Cl (stereo not given) | 102% |
| CC(C)(C)c1ccc(C(CC(=O)O)NS(=O)(=O)Cc2ccccc2)cc1 (stereo not given) | 98.8% |
| CCN(CC)c1ccc([N+](=O)[O-])cc1C(=O)O | 109% |

| Structure (SMILES) | GFP response vs DMSO |
| --- | --- |
| Cc1cc(C)c(OCCN2CC(C)OC(C)C2)c(Br)c1 (stereo not given) | 101% |
| O=C(Cc1ccccc1)NNS(=O)(=O)c1ccc([N+](=O)[O-])cc1 | 94.8% |
| COc1ccccc1CN1CCN(Cc2cc(OC)c(OC)cc2OC)CC1 | 114% |
| CC(=O)O[C@]1(C(C)=O)CC[C@H]2[C@@H]3C=C(C)C4=CC(=O)CC[C@]4(C)[C@H]3CC[C@@]21C | 180% [may fluoresce violet] (active) |
| C/C(=N\NC(=O)c1ccc2ccccc2c1)c1cccnc1 | 91.2% |
| CCOc1ncccc1C(=O)OCc1cn2cc(Cl)ccc2n1 | 561% [may fluoresce violet] (active) |
| Cc1onc(-c2ccccc2)c1C(=O)NNC(=S)NC(=O)c1ccc(F)cc1 | 176% [may fluoresce violet] (active) |
| O=C(c1cc(S(=O)(=O)N2CCOCC2)ccc1Cl)N1CCOCC1 | 103% |
| CCOCCn1c(-c2ccccc2)nc2ccccc21 | 236% [may fluoresce violet] (active) |
| C=CCNC(=O)C12CC3CC(C1)CC(C(=O)NCC=C)(C3)C2 | 106% |
| O=C(CSc1nnc(-c2ccncc2)n1-c1ccc(Cl)cc1)Nc1ccc(C(=O)O)cc1 | 101% |
| CCOC(=O)Cn1c(=O)oc2cc(S(=O)(=O)N(C)Cc3ccco3)ccc21 | 91.7% |
| NC(=O)COC(=O)c1ccc2c(c1)C(=O)N(Cc1ccco1)C2=O | 103% |
| O=C(CSc1ncnc2sccc12)N1CCN(C(=O)c2cccs2)CC1 | 105% |
| CCOC(=O)N1CCN(S(=O)(=O)c2ccc(Br)cc2)CC1 | 576% [may fluoresce violet] (active) |
| Cc1noc(C)c1NC(=O)Nc1ccc2c(c1)C(=O)N([C@H](C)CO)C[C@H](C)[C@@H](CN(C)C(=O)Nc1ccc(C(F)(F)F)cc1)O2 | 103% |
| CC(Oc1cc2oc(=O)c3c(c2cc1Cl)CCCC3)C(=O)NCc1ccncc1 (stereo not given) | 185% [may fluoresce violet] (active) |
| Cc1cc(OCC(=O)Nc2c(C)n(C)n(-c3ccccc3)c2=O)ccc1[N+](=O)[O-] | 112% |
| Clc1ccc(CN2CCCCCC2)cc1Cl | 111% |
| CCOC(=O)c1cnc(SCC(=O)NCc2ccco2)nc1N | 222% (active) |
| O=C(CC(n1cncn1)C(Cl)(Cl)Cl)c1ccc([N+](=O)[O-])cc1 (stereo not given) | 91.9% |
| Cc1ccc(-c2nc(CS(=O)(=O)CC(=O)NCc3ccc4c(c3)OCO4)c(C)o2)cc1 | 102% |
| Cc1cc(NS(=O)(=O)c2ccc(NC(=O)c3cccc(OC(F)F)c3)cc2)nc(C)n1 | 92% |

| Structure (SMILES) | GFP response vs DMSO |
| --- | --- |
| COc1cccc(-c2nc(CS(=O)(=O)CC(=O)NCCc3ccc(OC)c(OC)c3)c(C)o2)c1 | 98.7% |
| O=C(c1cccc(Cl)c1)N1CCN(Cc2ccccc2)CC1 | 110% |
| CC(=O)Nc1ccc(NC(=O)COC(=O)C2CCC(C(C)(C)C)CC2)cc1 (stereo not given) | 103% |
| COc1cc(CN2CCCC(C(=O)c3ccc(SC)cc3)C2)cc(Cl)c1O (stereo not given) | 596% [may fluoresce violet] (active) |
| CCOC(=O)c1nnn(-c2nonc2-n2cccc2)c1CN1CCOCC1 | 92.2% |
| Cc1cccc(C)c1NC(=O)CS(=O)CC(=O)N1CCN(c2ccccc2)CC1 (stereo not given) | 102% |
| O=C(Nc1ccccc1Cl)N1CCN(c2ccc3nncn3n2)CC1 | 97.1% |
| Cc1ccc(SCc2cc(=O)[nH]c(N3CCCCC3)n2)cc1 | 96.5% |
| CCOc1ccc(CN(C)C(=O)c2ccc(=O)[nH]c2)cc1 | 104% |
| O=S(=O)(Nc1ncccn1)c1ccc(NS(=O)(=O)c2cccc(Cl)c2Cl)cc1 | 103% |
| CC(=O)OC(C(=O)NCCc1ccccc1)c1cccnc1 (stereo not given) | 234% [may fluoresce violet] (active) |
| CCOc1ccc2nc(N(CCCN(C)C)C(=O)c3ccc(C(=O)c4ccccc4)cc3)sc2c1 | 104% |
| O=c1c2c(nc3nc[nH]n13)CCC2 | 532% [may fluoresce violet] (active) |
| O=C(NCc1ccccc1Cl)C1CCN(S(=O)(=O)N2CCOCC2)CC1 | 93.8% |
| COc1ccc(CN2CCCC(C(=O)c3ccc(Cl)cc3)C2)cc1Cn1cncn1 (stereo not given) | 99.8% |
| Cc1ccc(C(=O)N2CC(=O)Nc3ccccc32)o1 | 101% |
| CCCCN1C(=O)c2ccc(C(=O)Nc3ccc(S(=O)(=O)N(C)C)cc3)cc2C1=O | 87.8% |
| O=C1C2N=NN(CC(=O)N3N=C(c4cccc5ccccc45)CC3c3ccccc3)C2C(=O)N1c1ccccc1 (stereo not given) | 299% [may fluoresce violet] (active) |
| CCC(C)(C)c1ccc(OCC(=O)N(C)C)c(C(C)(C)CC)c1 | 108% |
| Cc1noc(C)c1CCC(=O)N1CCCC(CO)(Cc2ccccc2)C1 (stereo not given) | 96.4% |
| COc1ccc(NC(=O)CN(C)C(=O)CC2CCCCC2)cc1 | 102% |

— PubChem BioAssay AID2016 (NMMLSC, 2009)
